Results filed as inconclusive are left out. Active and inactive are the calls of the source. Rule for the calls: active = hit-call score of the fitted dose curve at least 0.9, where 1 is the maximum; inconclusive = response in the unintended direction; inactive = score below 0.9.
Molecular target: Estrogen receptor beta (Homo sapiens) (UniProt Q92731)
Experiment: OT_ER_ERbERb_0480: Odyssey Thera (OT) 8-hour HEK293T Protein-Complementation Assay for Estrogen Receptor-beta/-beta Homodimer (AID 2283357);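 note: active means signal gain over DMSO baseline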
Summary of the method: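 ER-beta LBD homodimer PCA stably expressed in HEK293T; 8 h compound exposure, then formaldehyde fixation and Draq5 staining. Gain in nuclear/cytoplasmic fluorescence intensity versus DMSO vehicle, read on laser scanning cytometer.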

Estrogen receptor beta (Homo sapiens), sequence (Q92731 whole entry, looked up): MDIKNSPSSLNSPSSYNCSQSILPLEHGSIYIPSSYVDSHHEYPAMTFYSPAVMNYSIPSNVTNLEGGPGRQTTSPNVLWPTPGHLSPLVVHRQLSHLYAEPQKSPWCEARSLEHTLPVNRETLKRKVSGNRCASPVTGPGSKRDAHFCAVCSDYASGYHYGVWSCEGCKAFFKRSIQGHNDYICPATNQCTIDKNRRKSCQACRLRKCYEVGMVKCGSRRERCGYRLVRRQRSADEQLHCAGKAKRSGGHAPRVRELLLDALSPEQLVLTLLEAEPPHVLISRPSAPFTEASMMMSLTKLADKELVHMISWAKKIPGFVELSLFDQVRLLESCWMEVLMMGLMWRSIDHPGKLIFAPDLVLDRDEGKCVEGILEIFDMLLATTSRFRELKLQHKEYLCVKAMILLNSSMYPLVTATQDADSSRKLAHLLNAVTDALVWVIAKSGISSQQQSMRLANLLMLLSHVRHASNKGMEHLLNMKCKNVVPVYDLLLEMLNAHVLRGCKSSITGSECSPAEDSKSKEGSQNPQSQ

outcome, inactive:
NC(=O)NO
CCOCCO
CCOC(=O)CC(CC(=O)OCC)(OC(C)=O)C(=O)OCC
CCOCCOCCOCCO
CC(O)CN(CCN(CC(C)O)CC(C)O)CC(C)O (stereo not drawn)
CC(=O)OCCC(C)C
CC(C)CCCCCCOC(=O)c1ccc(C(=O)OCCCCCCC(C)C)c(C(=O)OCCCCCCC(C)C)c1
CNCc1ccc(NC(=O)c2c[nH]c3c2C(=O)CCC3)cc1
CC(C)CC(C)(O)C#CC(C)(O)CC(C)C (stereo not drawn)
CC[C@H]1OC(=O)[C@H](C)[C@@H](O[C@H]2C[C@@](C)(OC)[C@@H](O)[C@H](C)O2)[C@H](C)[C@@H](O[C@@H]2O[C@H](C)C[C@H](N(C)C)[C@H]2O)[C@](C)(O)C[C@@H](C)C(=O)[C@H](C)[C@@H](O)[C@]1(C)O
COc1ccc(/C=C/S(=O)(=O)NC(=O)c2ccc(C)cc2Cl)cc1
Clc1nc(Cl)c(Cl)c(Cl)c1Cl
CC(C)(O)c1coc(S(=O)(=O)NC(=O)Nc2c3c(cc4c2CCC4)CCC3)c1
Cc1c(-c2cccnc2)c2ccccc2n1CCCCC(=O)O
CC(=O)OC[C@H]1O[C@@](COC(C)=O)(O[C@H]2O[C@H](COC(C)=O)[C@@H](OC(C)=O)[C@H](OC(C)=O)[C@H]2OC(C)=O)[C@@H](OC(C)=O)[C@@H]1OC(C)=O
COCCOCCOCCOC
O=C1CCCCCN1
O=C(O)CCN(C1(C(=O)NO)CCCC1)S(=O)(=O)c1ccc(Oc2ccc(F)cc2)cc1
O=C1OC(=O)C2C3C=CC(C3)C12 (stereo not drawn)
On1ccccc1=S
C1N2CN3CN1CN(C2)C3
O=C1CCC(N2C(=O)c3ccccc3C2=O)C(=O)N1 (stereo not drawn)
C1=CCCC=CCCC=CCC1
CCCCCCCCCCCCCCCO
CN(C)c1ccc(Cc2ccc(N(C)C)cc2)cc1

Molecular target: human Peroxisome Proliferator-activated Receptor alpha (PPARa), PPARA (gene 5465) (UniProt Q07869)
Sequence (Q07869 whole entry, looked up): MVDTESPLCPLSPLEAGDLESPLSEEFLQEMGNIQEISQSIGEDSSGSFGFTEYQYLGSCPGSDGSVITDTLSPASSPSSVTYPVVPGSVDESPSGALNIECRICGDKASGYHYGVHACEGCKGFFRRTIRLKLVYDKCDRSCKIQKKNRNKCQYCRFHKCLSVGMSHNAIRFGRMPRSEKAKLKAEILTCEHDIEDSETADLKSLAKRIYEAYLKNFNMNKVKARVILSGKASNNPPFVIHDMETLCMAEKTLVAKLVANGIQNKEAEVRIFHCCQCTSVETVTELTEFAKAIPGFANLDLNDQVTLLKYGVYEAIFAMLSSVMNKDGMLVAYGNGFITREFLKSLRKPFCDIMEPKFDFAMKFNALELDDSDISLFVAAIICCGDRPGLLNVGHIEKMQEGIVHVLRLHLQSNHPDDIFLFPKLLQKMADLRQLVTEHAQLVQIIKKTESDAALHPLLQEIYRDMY
Experiment: NVS_NR_hPPARa: NovaScreen (NVS) Nuclear Receptor Binding Assay for human Peroxisome Proliferator-activated Receptor alpha (PPARa) (AID 2283359);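 note: activity means loss of TR-FRET signal versus DMSO baseline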
Summary of the method: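 Loss of TR-FRET binding signal relative to DMSO was measured 1 h after chemical addition to extracted receptor protein. Chemicals were first tested in duplicate at 25 uM, and actives were followed up in concentration series.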

AC50, active:
CCCCC(CC)COC(=O)c1ccc(C(=O)OCC(CC)CCCC)cc1 (stereo not drawn) 25 µM

outcome, inactive:
CCCCCCCCCCCCCCCO
CN(C)c1ccc(Cc2ccc(N(C)C)cc2)cc1
